Active and inactive are the calls of the source.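 Rule for the calls: active = every separate test run called active, meaning the signal drops and a potency is fitted within twice the top valid dose; inconclusive = runs disagree, poor fit, or flat partial inhibition; inactive = all runs inactive, flat, opposite direction or too weak.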
The compounds below were run against Mitogen-activated protein kinase 3 (Homo sapiens) (UniProt P27361) (assay: ERK1 kinase inhibitors, dose response, selectivity assay for Dyrk1A inhibitor NFAT project, biochemical, ADP-Glo luminescence, cherry pick, set 2 (AID 602295)). Conditions: 120 min; series mostly up to 10 µM; activity change, negative = inhibition: at the top concentration.
Chain of Mitogen-activated protein kinase 3 (Homo sapiens) (P27361 whole entry, looked up): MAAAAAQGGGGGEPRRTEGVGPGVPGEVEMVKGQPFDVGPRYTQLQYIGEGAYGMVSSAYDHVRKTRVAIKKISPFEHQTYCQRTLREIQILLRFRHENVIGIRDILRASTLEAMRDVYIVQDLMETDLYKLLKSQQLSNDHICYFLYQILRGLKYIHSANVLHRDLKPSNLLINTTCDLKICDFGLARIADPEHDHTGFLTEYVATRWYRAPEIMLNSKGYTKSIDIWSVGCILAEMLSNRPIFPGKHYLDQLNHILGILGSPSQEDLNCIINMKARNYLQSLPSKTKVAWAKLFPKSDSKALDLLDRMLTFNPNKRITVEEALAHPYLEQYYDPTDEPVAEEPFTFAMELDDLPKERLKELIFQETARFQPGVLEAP

Activity change, negative = inhibition, inactive:
Cc1c(-c2ccnc(NCc3ccc(Cl)cc3)n2)sc(=O)n1C 18.4%
COc1ccc(-c2nccc(NCc3ccc(C)cc3)n2)cc1 -1%
CC(=O)Nc1ccc(SCc2ncc(-c3ccccc3)o2)cc1 -22.2%
CCN1CCN(Cc2ccc(NC(=O)c3ccc(C)c(NC(=O)N4CCNC4=O)c3)cc2C(F)(F)F)CC1 4.17%
O=C(Nc1nc(-c2ccncc2)cs1)c1ccco1 -15.8%
Clc1ccc(CNc2nccc(-c3ccc4c(c3)OCO4)n2)cc1Cl 33.6%
COc1cccc(NC(=O)Nc2ccc3c(c2)N(C)C(=O)CS3)c1 -9.32%
c1csc(CCNc2ncnc3ccc(-c4ccc5c(c4)OCO5)cc23)c1 -4.93%
O=C(Nc1nc2c(s1)CCCC2)c1ccc(N2C(=O)CCC2=O)cc1 13%
CN(C)c1ccc(-c2nccc(NCc3cccs3)n2)cc1 -15.6%
Brc1ccc(CNc2nccc(-c3ccc4c(c3)OCO4)n2)cc1Br 23.2%
CN(Cc1nccs1)c1ncnc2ccc(-c3ccc4c(c3)OCO4)cc12 13.9%
Cc1ccsc1CNc1ncnc2ccc(-c3ccc4c(c3)OCO4)cc12 1.53%
Clc1ccc(CNc2nccc(-c3ccc4c(c3)OCCO4)n2)cc1Cl 31.5%
N#CCSc1nc(Nc2ccc3c(c2)OCO3)c2ccccc2n1 -21.8%

Reference: PubChem BioAssay AID602295 (Broad Institute, 2012)
